Several values for one entry are separate records, joined by “and”; a condition that tells them apart may be missing. Identical values can stand only once. Results filed as inconclusive are left out. The source holds several records for some structures; these can differ, active in one and inactive in another. Activity calls are given as the source filed them. Unless noted, calls follow the shape of the dose curve; as a rule, active = well fitted curve in the direction sought with a large enough effect in the repeat runs; inconclusive = weak or mixed curves; inactive = no such curve, though single readings can be large; an effect the other way counts as inactive or inconclusive.
Experiments:
[1] = qHTS assay to identify small molecule antagonists of the thyroid receptor (TR) signaling pathway - cell viability counter screen (AID 743064); also: nearly all actives have a fitted effect of over 50% in size
Summary of the method: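 GH3.TRE-Luc cells, 4 h pre-plating; cpd + T3 1 nM final; 37 °C 23.5 h; CellTiter-Fluor 30 min; fluorescence read.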

[2] = qHTS assay to identify small molecule antagonists of the thyroid receptor (TR) signaling pathway (AID 743065); also: series mostly up to about 70 µM; nearly all actives have a fitted effect of over 55% in size
Summary of the method: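 GH3.TRE-Luc rat pituitary cells carrying two TR response elements driving luciferase were plated for 4 h, given compound plus 1 nM T3 (final), and incubated 23.5 h at 37 C. ONE-Glo luminescence measured reporter inhibition; CellTiter-Fluor fluorescence tracked cytotoxicity.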

[3] = test system: thyroid hormone receptor (rat, GH3 cells); assay: qHTS assay to identify small molecule agonists of the thyroid receptor (TR) signaling pathway (AID 743066; calls by dose curve)
[4] = qHTS assay to identify small molecule antagonists of the estrogen receptor alpha (ER-alpha) signaling pathway - cell viability counter screen (AID 743074; calls by dose curve;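 also: HEK293 cells carrying ER-alpha-UAS-bla reporter stimulated with 17beta-estradiol; nearly all actives have a fitted effect of over 45% in size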)
[5] = qHTS assay to identify small molecule antagonists of the estrogen receptor alpha (ER-alpha) signaling pathway using the BG1 cell line - cell viability counter screen (AID 743081);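 also: compound given together with 17beta-estradiol as the ER stimulus; series mostly up to about 70 µM; nearly all actives have a fitted effect of over 45% in size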
[6] = target: Aromatase (Homo sapiens) (UniProt P11511); assay: qHTS assay to identify aromatase inhibitors (AID 743083); also: nearly all actives have a fitted effect of over 55% in size; also: potency is read from the fitted curve at half-maximal effect
[7] = qHTS assay to identify aromatase inhibitors - cell viability counter screen (AID 743084);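 also: cells stimulated with testosterone during compound exposure; nearly all actives have a fitted effect of over 55% in size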; also: potency is read from the fitted curve at half-maximal effect
[8] = target: Aryl hydrocarbon receptor (Homo sapiens) (UniProt P35869); assay: qHTS assay to identify small molecule that activate the aryl hydrocarbon receptor (AhR) signaling pathway (AID 743085); also: nearly all actives have a fitted effect of over 15% in size; also: potency is read from the fitted curve at half-maximal effect;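 as to activation: HG2L7.5c1 human HepG2 liver cells with stably integrated DRE-driven firefly reporter; series mostly up to about 70 µM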
Summary of the method: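 Luminescence read-out: ONE-Glo reagent, 30 min at room temperature, in HG2L7.5c1 HepG2 reporter cells treated 24 h at 37C. Viability was measured beforehand by CellTiter-Fluor fluorescence after 30 min at 37C.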

[9] = qHTS assay to identify small molecule that activate the aryl hydrocarbon receptor (AhR) signaling pathway - cell viability counter screen (AID 743086);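 also: HepG2 liver cells carrying the AhR DRE luciferase reporter; series mostly up to about 70 µM; nearly all actives have a fitted effect of over 45% in size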
Summary of the method: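 HepG2-AhR-luc (HG2L7.5c1) cells, 4000/well, were preincubated 5 h at 37C, exposed to compound in qHTS format for 24 hr at 37C, then given CellTiter-Fluor for 30 min; viability was read as fluorescence in the reporter wells.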

[10] = qHTS assay to identify small molecule antagonists of the peroxisome proliferator-activated receptor gamma (PPARg) signaling pathway - cell viability counter screen (AID 743194); also: nearly all actives have a fitted effect of over 55% in size
Summary of the method: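 PPARg-UAS-bla HEK293H cells were plated, rested 5 h at 37 C, then treated with compounds plus rosiglitazone (50 nM final) for 17 h at 37 C; viability was then read by CellTiter-Glo luminescence after 30 min at room temperature.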

[11] = qHTS assay for small molecule agonists of the antioxidant response element (ARE) signaling pathway (AID 743202; active = well fitted activation curve with a large enough effect in the signal ratio in the repeat runs, not every such curve was filed as active; the % refers to the signal ratio; also: potency is read from the fitted curve at half-maximal effect)
Summary of the method: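 Compounds delivered in DMSO to ARE-bla HepG2 cells (2,000 cells/well, pre-incubated 5 h) and left 16 h at 37 C. LiveBLAzer B/G FRET substrate then added for 2 h at RT before fluorescence reading.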

[12] = qHTS assay for small molecule agonists of the antioxidant response element (ARE) signaling pathway - cell viability counter screen (AID 743203; calls by dose curve; also: nearly all actives have a fitted effect of over 55% in size; also: potency is read from the fitted curve at half-maximal effect)
Summary of the method: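 CellSensor ARE-bla HepG2 cells, 2,000 per well, rested 5 hrs at 37C/5% CO2, then exposed to compound in DMSO for 16 hrs; viability read as CellTiter-Glo luminescence after 30 min at room temperature, in the reporter wells.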

[13] = qHTS assay for small molecule activators of the heat shock response signaling pathway - cell viability counter screen (AID 743209); also: nearly all actives have a fitted effect of over 50% in size; also: potency is read from the fitted curve at half-maximal effect
Summary of the method: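 CellSensor HSE-bla HeLa cells, plated overnight at 37 C/5% CO2, were exposed to compounds in DMSO for 5 h at 37 C. Viability was then read in the same wells by CellTiter-Glo luminescence after 30 min at room temperature.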

[14] = target: Estrogen receptor (Homo sapiens) (UniProt P03372); assay: qHTS assay to identify small molecule agonists of the estrogen receptor alpha (ER-alpha) signaling pathway (AID 743075; calls by dose curve;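 also: HEK293 GripTite cells with ER-alpha and UAS-driven beta-lactamase reporter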)
[15] = target: Estrogen receptor (Homo sapiens) (UniProt P03372); assay: qHTS assay to identify small molecule agonists of the estrogen receptor alpha (ER-alpha) signaling pathway using the BG1 cell line (AID 743079); also: nearly all actives have a fitted effect of over 20% in size
[16] = qHTS assay to identify small molecule antagonists of the estrogen receptor alpha (ER-alpha) signaling pathway using the BG1 cell line (AID 743080; calls by dose curve;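 also: BG1 cells stimulated with 17beta-estradiol alongside compound; series mostly up to about 70 µM; nearly all actives have a fitted effect of over 25% in size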)
Summary of the method: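 BG1-Luc-4E2 cells (endogenous full-length ER-alpha, stable 4×ERE-luciferase) were starved 5 days in phenol-red-free medium with 10% charcoal-stripped FBS, plated 24 h, then given compound plus 17beta-estradiol for 21.5 h at 37 C; ONE-Glo luminescence read after 30 min.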

[17] = target: Peroxisome proliferator-activated receptor gamma (Homo sapiens) (UniProt P37231); assay: qHTS assay to identify small molecule agonists of the peroxisome proliferator-activated receptor gamma (PPARg) signaling pathway (AID 743094; active = well fitted activation curve with a large enough effect in the signal ratio in the repeat runs, not every such curve was filed as active; the % refers to the signal ratio)
Summary of the method: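 GeneBLAzer PPARg UAS-bla HEK293H cells carrying a stably integrated beta-lactamase reporter were pre-incubated 5 h at 37C, then exposed to compounds in DMSO for 17 h at 37C; LiveBLAzer B/G FRET substrate was added for 1 h at room temperature and fluorescence read.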

[18] = target: Peroxisome proliferator-activated receptor gamma (Homo sapiens) (UniProt P37231); assay: qHTS assay to identify small molecule antagonists of the peroxisome proliferator-activated receptor gamma (PPARg) signaling pathway (AID 743191; calls by dose curve; also: series mostly up to about 63 µM; nearly all actives have a fitted effect of over 30% in size)
Summary of the method: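 GeneBLAzer PPARg UAS-bla HEK293H cells carrying a UAS-driven beta-lactamase reporter were plated at 3000 cells/well, preincubated 5 h at 37C, then given compound for 17 h at 37C; LiveBLAzer B/G FRET substrate was read after 1 h at room temperature.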

[19] = qHTS assay for small molecule activators of the heat shock response signaling pathway (AID 743210; active = well fitted activation curve with a large enough effect in the signal ratio in the repeat runs, with a control signal flat, not every such curve was filed as active; the % refers to the signal ratio;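 also: HeLa cells with beta-lactamase reporter driven by heat shock elements; series mostly up to about 63 µM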)
Summary of the method: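 Reporter gene assay: HeLa cells stably bearing an HSE-bla construct, compound treatment 5 h at 37 C, LiveBLAzer substrate 2.5 h at RT, fluorescence intensity.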

[20] = target: Estrogen receptor (Homo sapiens) (UniProt P03372); assay: qHTS assay to identify small molecule antagonists of the estrogen receptor alpha (ER-alpha) signaling pathway (AID 743069; active = well fitted curve in the direction sought with a large enough effect in the signal ratio in the repeat runs, not every such curve was filed as active; the % refers to the signal ratio)
Summary of the method: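 Estradiol-stimulated ER-alpha-UAS-bla HEK293 cells, 18 hr compound exposure at 37C. LiveBLAzer B/G substrate, 2 hr RT, fluorescence read.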

Measured: Potency

Chain of Aromatase (Homo sapiens) (P11511 whole entry, looked up): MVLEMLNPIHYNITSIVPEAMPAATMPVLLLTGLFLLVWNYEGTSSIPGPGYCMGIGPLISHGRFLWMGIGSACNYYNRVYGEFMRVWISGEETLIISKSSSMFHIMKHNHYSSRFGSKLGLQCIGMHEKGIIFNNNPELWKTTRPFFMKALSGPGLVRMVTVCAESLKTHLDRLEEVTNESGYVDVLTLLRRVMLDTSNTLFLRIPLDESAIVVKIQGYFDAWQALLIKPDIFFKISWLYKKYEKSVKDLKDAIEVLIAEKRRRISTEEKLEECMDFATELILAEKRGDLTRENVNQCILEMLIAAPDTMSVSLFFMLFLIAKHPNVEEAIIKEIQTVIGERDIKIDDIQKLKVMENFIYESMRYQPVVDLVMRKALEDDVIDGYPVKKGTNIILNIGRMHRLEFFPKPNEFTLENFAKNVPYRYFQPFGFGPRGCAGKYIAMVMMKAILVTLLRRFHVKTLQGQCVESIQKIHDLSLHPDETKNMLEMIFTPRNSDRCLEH
Chain of Peroxisome proliferator-activated receptor gamma (Homo sapiens) (P37231 whole entry, looked up): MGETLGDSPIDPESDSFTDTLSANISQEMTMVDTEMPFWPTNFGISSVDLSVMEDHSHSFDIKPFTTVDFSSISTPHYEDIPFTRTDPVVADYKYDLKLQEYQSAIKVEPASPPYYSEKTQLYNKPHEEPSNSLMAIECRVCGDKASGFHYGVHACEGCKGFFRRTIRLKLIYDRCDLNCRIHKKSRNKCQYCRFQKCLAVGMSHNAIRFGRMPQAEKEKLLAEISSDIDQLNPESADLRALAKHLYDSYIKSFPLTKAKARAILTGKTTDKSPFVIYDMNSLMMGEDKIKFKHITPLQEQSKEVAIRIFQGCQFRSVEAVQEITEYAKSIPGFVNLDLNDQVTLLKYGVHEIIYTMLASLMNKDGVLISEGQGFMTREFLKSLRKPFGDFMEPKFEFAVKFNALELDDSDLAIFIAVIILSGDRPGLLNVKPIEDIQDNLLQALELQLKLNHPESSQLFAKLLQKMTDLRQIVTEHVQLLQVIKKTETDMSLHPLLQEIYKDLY
Chain of Aryl hydrocarbon receptor (Homo sapiens) (P35869 whole entry, looked up): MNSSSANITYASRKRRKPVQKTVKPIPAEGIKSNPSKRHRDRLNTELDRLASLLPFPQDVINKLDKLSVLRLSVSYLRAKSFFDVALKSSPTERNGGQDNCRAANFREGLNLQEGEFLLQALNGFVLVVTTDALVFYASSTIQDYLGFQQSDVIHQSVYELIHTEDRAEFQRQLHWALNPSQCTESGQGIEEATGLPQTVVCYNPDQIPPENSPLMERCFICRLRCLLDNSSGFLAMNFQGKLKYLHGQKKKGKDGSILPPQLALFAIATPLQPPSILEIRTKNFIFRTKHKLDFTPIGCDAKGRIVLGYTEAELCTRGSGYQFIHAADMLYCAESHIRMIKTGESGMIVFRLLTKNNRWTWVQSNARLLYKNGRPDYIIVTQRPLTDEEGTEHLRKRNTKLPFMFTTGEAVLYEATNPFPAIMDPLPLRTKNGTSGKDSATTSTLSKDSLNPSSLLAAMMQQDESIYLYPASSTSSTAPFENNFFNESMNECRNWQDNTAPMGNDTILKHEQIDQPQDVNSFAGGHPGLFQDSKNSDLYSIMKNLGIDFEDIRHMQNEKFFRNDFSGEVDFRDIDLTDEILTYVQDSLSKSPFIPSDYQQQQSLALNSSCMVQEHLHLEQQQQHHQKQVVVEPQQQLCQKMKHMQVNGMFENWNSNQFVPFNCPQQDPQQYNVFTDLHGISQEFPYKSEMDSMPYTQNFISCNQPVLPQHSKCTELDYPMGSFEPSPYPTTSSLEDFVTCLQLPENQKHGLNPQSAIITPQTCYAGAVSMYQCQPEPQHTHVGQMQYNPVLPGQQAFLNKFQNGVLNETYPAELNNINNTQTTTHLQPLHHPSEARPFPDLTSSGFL
Chain of Estrogen receptor (Homo sapiens) (P03372 whole entry, looked up): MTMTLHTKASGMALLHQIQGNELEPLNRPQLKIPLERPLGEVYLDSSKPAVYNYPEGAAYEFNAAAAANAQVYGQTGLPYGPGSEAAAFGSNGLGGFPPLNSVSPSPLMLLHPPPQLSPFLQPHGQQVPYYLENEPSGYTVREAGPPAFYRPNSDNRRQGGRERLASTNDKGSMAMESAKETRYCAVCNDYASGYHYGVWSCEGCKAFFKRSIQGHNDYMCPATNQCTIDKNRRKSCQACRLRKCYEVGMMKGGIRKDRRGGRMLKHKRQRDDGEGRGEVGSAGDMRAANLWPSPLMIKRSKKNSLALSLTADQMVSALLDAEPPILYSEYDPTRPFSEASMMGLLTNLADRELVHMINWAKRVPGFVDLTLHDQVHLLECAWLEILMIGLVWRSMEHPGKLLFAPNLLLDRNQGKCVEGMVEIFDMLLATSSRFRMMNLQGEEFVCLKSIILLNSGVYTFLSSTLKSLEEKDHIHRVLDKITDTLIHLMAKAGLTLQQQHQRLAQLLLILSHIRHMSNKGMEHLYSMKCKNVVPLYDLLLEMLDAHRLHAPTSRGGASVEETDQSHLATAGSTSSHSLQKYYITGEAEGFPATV

COC(=O)Nc1cccc(OC(=O)Nc2cccc(C)c2)c1
48.6 µM (active) and inactive: [11]
active: [8] 27.3 µM and 2.73 µM
not listed: [14] | [15] | [16] | [17] | [18] | [19] | [20]
inactive: all other assays above

CNC(=O)O/N=C/C(C)(C)SC
not listed: [1] | [19] | [20]
inactive: all other assays above

CNc1cnn(-c2cccc(C(F)(F)F)c2)c(=O)c1Cl
active: [8] 27.3 µM
not listed: [11] | [14] | [15] | [16] | [17] | [20]
inactive: all other assays above

CCCOC(=O)c1ccccc1C(=O)OCCC
not listed: [1] | [20]
inactive: all other assays above

C=C(C)C(=O)OCC(CC)CCCC (stereo not given)
not listed: [1]
inactive: all other assays above

CN(C)C(=O)C(c1ccccc1)c1ccccc1
not listed: [14] | [15] | [16] | [17] | [20]
inactive: all other assays above

[N-]=[N+]=CC(=O)OC[C@H](N)C(=O)O
inactive: [1] | [2] | [3] | [4] | [5] | [9] | [10] | [11] | [12] | [13]

O=C(O)Cc1ccccc1
not listed: [1]
inactive: all other assays above

COc1nc(NC(C)C)nc(NC(C)C)n1
not listed: [1]
inactive: all other assays above

CC(C)(C)C(=O)CCl
not listed: [2] | [3] | [8] | [17] | [20]
inactive: all other assays above

Clc1cnc(Oc2ccc(Oc3ncc(Cl)cc3Cl)cc2)c(Cl)c1
not listed: [11] | [14] | [15] | [16] | [18] | [20]
inactive: all other assays above

O=S(=O)(O)OOS(=O)(=O)O
not listed: [14] | [15] | [16] | [17] | [20]
inactive: all other assays above

N#Cc1cccc(C#N)c1
not listed: [1] | [14] | [15] | [16] | [17] | [20]
inactive: all other assays above

CCOP(=S)(OCC)Oc1ccc([N+](=O)[O-])cc1
active: [8] 31 µM and 10.6 µM
not listed: [1] | [14] | [15] | [16] | [17] | [20]
inactive: all other assays above

CN(C)CCC#N
not listed: [1] | [8] | [17] | [20]
inactive: all other assays above

CNC(=O)Oc1cccc2ccccc12
active: [8] 5.31 µM and 54 µM and 27.3 µM
not listed: [1] | [11] | [17] | [18] | [20]
inactive: all other assays above

CN(C)C(=O)Nc1cccc(C(F)(F)F)c1
not listed: [1] | [14] | [15] | [16] | [20]
inactive: all other assays above

CCOP(=S)(OCC)Oc1cc(C)nc(C(C)C)n1
inactive and 17.2 µM (active): [6]
inactive and 27.3 µM (active): [7]
inactive and 6.86 µM (active): [8]
inactive and 54.5 µM (active): [12]
inactive: [3] | [4] | [5] | [9] | [18] | [10] | [11] | [19]
inactive and 43.6 µM (active): [13]
